# Experimental data taken from PubChem BioAssay (Tox21).
# Values joined by “and” are separate entries in the source; they are usually repeats but may differ in a detail not shown here. Equal entries are not always repeated. Active and inactive are the calls of the source. Entries that show only a call come without a potency. The call rests on the fitted dose curve; in most records, active means well fitted curve in the direction sought with a large enough effect in the repeat runs; inconclusive means weak or mixed curves; inactive means flat fitted curve, though single readings scatter.
# Test: qHTS assay to test for compound auto fluorescence at 460 nm (blue) in HEK293 cell free culture (AID 720681)
# Details: cell-free medium, autofluorescence 405/460 nm (blue); series mostly up to 91.3 µM; fluorescence, % of fluorescent control: at the top concentration
# Text: U.S. Tox21 Program National Center for Advancing Translational Sciences [NCATS] NIH Chemical Genomics Center [NCGC] U.S. Environmental Protection Agency [EPA] National Institutes of Environmental Health Sciences [NIEHS] National Toxicology Program [NTP] U.S. Food and Drug Administration [FDA] Tox21 Assay Overview: Compound auto fluorescence often interferes with screening of the compound library against various biological targets and signaling pathways. Some of these compounds may have fluorophoric properties. Such properties may interfere with the assay outputs resulting in false positives and/or negatives. To decrease such complications and ensure the compound activities are relevant in terms of biological response, the Tox21 10K compound library was screened for auto fluorescence. From the fluorophores used as reporter signals in our screening assays, the auto fluorescence equivalencies of compounds against three fluorophores have been evaluated: Triamterene, Fluorescein and Rose Bengal sodium for blue, green and red fluorescence, respectively. The fluorescence intensities were measured using Excitation/Emission wavelengths at 405/460nm, 485/535nm and 540/590nm for blue, green and red labels, respectively. This assay includes the blue fluorescence data.
# Tox21 Assay Protocol Summary: 5 uL of culture medium (DMEM containing 10% FBS) per well was dispensed into black wall/clear bottom 1536-well plates using a Multidrop Combi Dispenser (ThermoFisher Scientific, Waltham, MA). After 23 nL compound or DMSO vehicle was transferred into assay plate by a pintool work station (Kalypsys, San Diego, CA), fluorescence intensities in the assay plates were measured by an Envision (PerkinElmer, Shelton, CT) plate reader using three labels for measuring blue, green and red fluorescence at […] 460, 535 and 590nm respectively.
# Potency means the concentration at half of the fitted maximal effect.
Compound,Potency,"fluorescence, % of fluorescent control"
CCCOC(=O)NCCCN(C)C,inactive,–
CC(O)CNCC(C)O (stereo not given),inactive,–
CCCCCCC(=O)O,inactive,–
CC(=O)OCc1ccc2c(c1)OCO2,inactive,–
O=c1c(O)c(-c2ccc(O)c(O)c2)oc2cc(O)cc(O)c12,inactive,–
CC(C)=CCC/C(C)=C/C=O,inactive,–
Cc1cccc(C)c1[N+](=O)[O-],inactive,–
CCCCC(CC)COC(=O)c1ccc(C(=O)OCC(CC)CCCC)cc1 (stereo not given),inactive,–
CN=C(NC#N)NCCSCc1nc[nH]c1C,inactive,–
CC/C(C)=N/O,inactive,–
Cc1cc(C)cc(O)c1,inactive,–
Nc1cccc(N)n1,–,6.51% (inactive)
Cc1ccccc1C=O,inactive,–
O=C(c1ccccc1)c1ccc(O)c(O)c1O,inactive,–
Nc1nc(N)c2nc(-c3ccccc3)c(N)nc2n1,12.6 µM (active) and 39.8 µM (active),–
CCCN(CCC)C(=O)SCC,inactive,–
CC(=O)OC[C@H]1O[C@@](COC(C)=O)(O[C@H]2O[C@H](COC(C)=O)[C@@H](OC(C)=O)[C@H](OC(C)=O)[C@H]2OC(C)=O)[C@@H](OC(C)=O)[C@@H]1OC(C)=O,inactive,–
COC(=O)CCCCC(=O)OC,inactive,–
Cc1ccc(C)c(S(=O)(=O)O)c1,inactive,–
CCCCCNCCCCC,inactive,–

Compound,Potency,"fluorescence, % of fluorescent control"
COc1cc(NC(=O)CC(C)=O)c(OC)cc1Cl,inactive,–
CCCCC(=O)O,inactive,–
COc1c2ccoc2cc2oc(=O)ccc12,inactive,–
COc1ccc([C@@H]2CC(=O)c3c(O)cc(O[C@@H]4O[C@H](CO[C@@H]5O[C@@H](C)[C@H](O)[C@@H](O)[C@H]5O)[C@@H](O)[C@H](O)[C@H]4O)cc3O2)cc1OC,inactive,–
C=CC(C)(C)C,inactive,–
O=C(O)Cc1c[nH]c2ccccc12,inactive,–
NC(=O)NC(N)=O,inactive,–
O=C1CCCCCCCCCCC1,inactive,–
CCc1cccc(O)c1,inactive,–
CC(=O)Nc1ccc(CC(=O)O)cc1,inactive,–
CC(=O)c1nccs1,inactive,–
CC(C)(C)NC[C@H](O)COc1nsnc1N1CCOCC1,inactive,–
NC(N)=S,inactive,–
OCc1ccc(Cl)cc1Cl,inactive,–
C=C(C)CC(C)(C)C,inactive,–
CC[N+](CC)(CC(=O)Nc1c(C)cccc1C)Cc1ccccc1,inactive,–
C=CC(=O)NCOCCCC,inactive,–
COc1ccc(N)c(OC)c1,inactive,–
Brc1ccc(Oc2ccc(Br)cc2)cc1,inactive,–
OB(O)O,inactive,–
